Inconclusive results are not listed. Calls of active or inactive are those of the source. Unless noted, calls come from the whole dose curve; as a rule, active = well fitted curve in the direction sought with a large enough effect in the repeat runs; inconclusive = weak or mixed curves; inactive = no such curve, though single readings can be large; an effect the other way counts as inactive or inconclusive.
Columns and labels:
[1] = qHTS assay to identify small molecule antagonists of the glucocorticoid receptor (GR) signaling pathway - cell viability counter screen (AID 720693); note: nearly all actives have a fitted effect of over 55% in size
[2] = qHTS assay for identifying genotoxic compounds that show differential cytotoxicity against isogenic chicken DT40 cell lines with known DNA damage response pathways - wild type cell line (AID 743012); note: nearly all actives have a fitted effect of over 60% in size
Procedure, shortened: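 Using parental DT40 (300 cells/well), compounds delivered in DMSO incubate 40 h at 37 C/5% CO2. CellTiter-Glo reagent then stands 30 min at room temperature, and luminescence gives cell viability.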

[3] = qHTS assay for identifying genotoxic compounds that show differential cytotoxicity against isogenic chicken DT40 cell lines with known DNA damage response pathways - Rev3 mutant cell line (AID 743014); note: nearly all actives have a fitted effect of over 55% in size
[4] = qHTS assay for identifying genotoxic compounds that show differential cytotoxicity against isogenic chicken DT40 cell lines with known DNA damage response pathways - Rad54/Ku70 mutant cell line (AID 743015); note: nearly all actives have a fitted effect of over 60% in size
[5] = qHTS assay to identify small molecule antagonists of the androgen receptor (AR) signaling pathway - cell viability counter screen (AID 743033; note: nearly all actives have a fitted effect of over 45% in size)
[6] = qHTS assay to identify small molecule antagonists of the androgen receptor (AR) signaling pathway using the MDA cell line - cell viability counter screen (AID 743041; note: nearly all actives have a fitted effect of over 45% in size)
Procedure, shortened: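 MDA-kb2 AR-luc cells (MMTV-luciferase, AR/GR responsive) treated with compounds plus R1881 agonist for 16 h at 37C. CellTiter-Fluor added at 15.5 h; fluorescence read after 30 min in the same wells.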

[7] = qHTS assay to identify small molecule antagonists of the thyroid receptor (TR) signaling pathway - cell viability counter screen (AID 743064); note: nearly all actives have a fitted effect of over 50% in size
Procedure, shortened: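 Fluorescence from CellTiter-Fluor, added after 23.5 h exposure at 37 °C, reported viability of GH3.TRE-Luc cells co-treated with compound and 1 nM T3. Measured in the same wells as the luciferase TR readout.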

[8] = qHTS assay to identify small molecule antagonists of the thyroid receptor (TR) signaling pathway (AID 743065); note: series mostly up to about 70 µM; nearly all actives have a fitted effect of over 55% in size
Procedure, shortened: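 GH3.TRE-Luc rat pituitary cells (two TREs driving luciferase) were dosed with compound, then stimulated with 1 nM T3 (final) for 23.5 h at 37 C. ONE-Glo luminescence was the read-out, with CellTiter-Fluor fluorescence as the cytotoxicity counter-screen.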

[9] = system: thyroid hormone receptor (rat, GH3 cells); experiment: qHTS assay to identify small molecule agonists of the thyroid receptor (TR) signaling pathway (AID 743066; calls by dose curve)
[10] = qHTS assay to identify small molecule antagonists of the estrogen receptor alpha (ER-alpha) signaling pathway - cell viability counter screen (AID 743074; calls by dose curve;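 note: HEK293 cells carrying ER-alpha-UAS-bla reporter stimulated with 17beta-estradiol; nearly all actives have a fitted effect of over 45% in size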)
[11] = qHTS assay to identify small molecule antagonists of the estrogen receptor alpha (ER-alpha) signaling pathway using the BG1 cell line - cell viability counter screen (AID 743081);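 note: compound given together with 17beta-estradiol as the ER stimulus; series mostly up to about 70 µM; nearly all actives have a fitted effect of over 45% in size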
[12] = target: Aromatase (Homo sapiens) (UniProt P11511); experiment: qHTS assay to identify aromatase inhibitors (AID 743083); note: series mostly up to about 70 µM; nearly all actives have a fitted effect of over 55% in size
[13] = qHTS assay to identify aromatase inhibitors - cell viability counter screen (AID 743084)
[14] = target: Estrogen receptor (Homo sapiens) (UniProt P03372); experiment: qHTS assay to identify small molecule agonists of the estrogen receptor alpha (ER-alpha) signaling pathway (AID 743075; calls by dose curve)
[15] = target: Estrogen receptor (Homo sapiens) (UniProt P03372); experiment: qHTS assay to identify small molecule agonists of the estrogen receptor alpha (ER-alpha) signaling pathway using the BG1 cell line (AID 743079); note: nearly all actives have a fitted effect of over 20% in size
[16] = qHTS assay to identify small molecule antagonists of the estrogen receptor alpha (ER-alpha) signaling pathway using the BG1 cell line (AID 743080; calls by dose curve;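 note: BG1 cells stimulated with 17beta-estradiol alongside compound; series mostly up to about 70 µM; nearly all actives have a fitted effect of over 25% in size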)
Procedure, shortened: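 Endogenous full-length ER-alpha in BG1-Luc-4E2 cells drives a stably integrated 4×ERE luciferase gene; compounds were tested against 17beta-estradiol over 21.5 h, with luminescence and multiplexed viability fluorescence recorded.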

[17] = target: Estrogen receptor (Homo sapiens) (UniProt P03372); experiment: qHTS assay to identify small molecule antagonists of the estrogen receptor alpha (ER-alpha) signaling pathway (AID 743069; active = well fitted curve in the direction sought with a large enough effect in the signal ratio in the repeat runs, not every such curve was filed as active; the % refers to the signal ratio)
Procedure, shortened: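 HEK293 ER-alpha-UAS-bla GripTite cells, held overnight in 2% charcoal-stripped FBS, 5,000 cells/well, preincubated 4 h, then compound plus 17beta-estradiol for 18 h at 37C. Beta-lactamase read by LiveBLAzer B/G FRET substrate, 2 h at room temperature.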

[18] = target: Androgen receptor (Homo sapiens) (UniProt P10275); experiment: qHTS assay to identify small molecule agonists of the androgen receptor (AR) signaling pathway (AID 743036; active = well fitted activation curve with a large enough effect in the signal ratio in the repeat runs, with a control signal flat, not every such curve was filed as active; the % refers to the signal ratio)
Procedure, shortened: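 Fluorescence from a beta-lactamase FRET substrate served as read-out in AR-UAS-bla GripTite HEK293 cells. Cells were treated with DMSO-dissolved compounds for 16 h at 37C, then with LiveBLAzer B/G substrate for 2 h at room temperature.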

[19] = target: Androgen receptor (Homo sapiens) (UniProt P10275); experiment: qHTS assay to identify small molecule agonists of the androgen receptor (AR) signaling pathway using the MDA cell line (AID 743040; note: nearly all actives have a fitted effect of over 20% in size)
Procedure, shortened: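 MDA-kb2 breast carcinoma cells carrying MMTV-luciferase (responsive to AR and GR), plated 5 h then treated 16 h with compounds at 37C, 0% CO2. Read-out was ONE-Glo luminescence after 30 min at room temperature.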

[20] = target: Androgen receptor (Homo sapiens) (UniProt P10275); experiment: qHTS assay to identify small molecule antagonists of the androgen receptor (AR) signaling pathway using the MDA cell line (AID 743042; note: nearly all actives have a fitted effect of over 55% in size)
Procedure, shortened: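 MDA-kb2 breast carcinoma cells carrying MMTV-luciferase (AR/GR responsive) were co-treated with compounds and the agonist R1881 for 16 h at 37C. Inhibition read as ONE-Glo luminescence; CellTiter-Fluor fluorescence measured in parallel for cytotoxicity.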

Measured: Potency

Chain of Androgen receptor (Homo sapiens) (P10275 whole entry, looked up): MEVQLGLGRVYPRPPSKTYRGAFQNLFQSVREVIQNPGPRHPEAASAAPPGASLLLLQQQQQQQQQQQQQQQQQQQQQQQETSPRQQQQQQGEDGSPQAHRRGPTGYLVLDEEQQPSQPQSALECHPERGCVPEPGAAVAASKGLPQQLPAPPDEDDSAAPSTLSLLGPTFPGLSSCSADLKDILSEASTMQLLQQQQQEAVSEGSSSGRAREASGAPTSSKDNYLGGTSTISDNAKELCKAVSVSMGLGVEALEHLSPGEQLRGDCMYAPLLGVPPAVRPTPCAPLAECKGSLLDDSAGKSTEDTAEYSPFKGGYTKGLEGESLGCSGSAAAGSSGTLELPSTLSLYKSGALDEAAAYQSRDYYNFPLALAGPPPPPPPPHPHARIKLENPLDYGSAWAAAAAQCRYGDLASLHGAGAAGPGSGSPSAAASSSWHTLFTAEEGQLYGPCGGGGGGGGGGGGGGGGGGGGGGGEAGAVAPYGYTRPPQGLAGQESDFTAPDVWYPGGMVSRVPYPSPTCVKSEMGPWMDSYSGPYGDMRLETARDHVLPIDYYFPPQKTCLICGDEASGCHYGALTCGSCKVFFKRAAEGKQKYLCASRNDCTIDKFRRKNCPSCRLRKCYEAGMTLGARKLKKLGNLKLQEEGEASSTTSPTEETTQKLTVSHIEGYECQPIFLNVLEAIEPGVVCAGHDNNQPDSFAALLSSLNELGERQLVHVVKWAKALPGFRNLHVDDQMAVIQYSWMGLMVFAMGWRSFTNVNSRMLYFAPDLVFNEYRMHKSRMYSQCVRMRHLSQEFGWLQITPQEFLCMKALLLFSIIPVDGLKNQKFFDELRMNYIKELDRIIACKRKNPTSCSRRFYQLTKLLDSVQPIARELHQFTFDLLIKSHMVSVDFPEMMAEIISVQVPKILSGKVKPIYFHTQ
Chain of Aromatase (Homo sapiens) (P11511 whole entry, looked up): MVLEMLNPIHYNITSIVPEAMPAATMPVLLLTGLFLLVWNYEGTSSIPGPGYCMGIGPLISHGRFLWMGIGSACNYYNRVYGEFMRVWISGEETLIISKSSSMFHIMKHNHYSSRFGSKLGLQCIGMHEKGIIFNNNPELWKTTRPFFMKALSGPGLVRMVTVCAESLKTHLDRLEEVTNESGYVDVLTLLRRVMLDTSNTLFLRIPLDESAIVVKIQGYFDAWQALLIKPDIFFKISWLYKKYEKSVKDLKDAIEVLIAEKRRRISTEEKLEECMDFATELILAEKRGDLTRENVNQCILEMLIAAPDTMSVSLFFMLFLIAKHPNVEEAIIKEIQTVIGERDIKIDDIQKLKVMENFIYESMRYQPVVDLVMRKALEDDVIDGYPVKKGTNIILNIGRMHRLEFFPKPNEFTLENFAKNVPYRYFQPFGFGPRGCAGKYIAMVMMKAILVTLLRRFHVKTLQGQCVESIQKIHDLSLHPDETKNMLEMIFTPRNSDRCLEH
Chain of Estrogen receptor (Homo sapiens) (P03372 whole entry, looked up): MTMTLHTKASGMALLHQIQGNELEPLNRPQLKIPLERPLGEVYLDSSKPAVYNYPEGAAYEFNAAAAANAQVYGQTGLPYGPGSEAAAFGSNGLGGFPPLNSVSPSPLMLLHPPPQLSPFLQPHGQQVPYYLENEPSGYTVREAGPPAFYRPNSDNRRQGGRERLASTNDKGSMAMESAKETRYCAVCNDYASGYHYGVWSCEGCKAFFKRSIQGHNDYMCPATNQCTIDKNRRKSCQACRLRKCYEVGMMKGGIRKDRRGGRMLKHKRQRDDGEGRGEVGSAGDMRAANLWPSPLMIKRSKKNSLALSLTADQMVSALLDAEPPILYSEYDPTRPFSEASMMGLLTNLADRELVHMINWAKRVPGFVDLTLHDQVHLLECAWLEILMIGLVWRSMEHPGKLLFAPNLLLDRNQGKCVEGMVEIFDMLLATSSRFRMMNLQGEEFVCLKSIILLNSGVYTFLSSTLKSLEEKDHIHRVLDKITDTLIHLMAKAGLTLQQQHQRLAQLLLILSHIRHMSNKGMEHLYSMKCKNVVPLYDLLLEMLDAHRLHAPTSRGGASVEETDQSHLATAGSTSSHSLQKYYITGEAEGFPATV

CCn1cc(C(=O)O)c(=O)c2cnc(N3CCCC3)nc21
inactive: [1] | [2] | [3] | [4] | [5] | [6] | [7] | [8] | [9] | [10] | [11]

O=NN(CCCl)C(=O)NC1CCCCC1
not listed: [14] | [15] | [16] | [17] | [18] | [19] | [20]
inactive: all other assays above

C/C(CC(C)C)=N\O
not listed: [17] | [18] | [19] | [20]
inactive: all other assays above

C=CCCCCCCCC
not listed: [8] | [14] | [15] | [16] | [17] | [18] | [19] | [20]
inactive: all other assays above

N#Cc1ccccc1O
not listed: [17] | [18] | [19] | [20]
inactive: all other assays above

CCCC(=O)OC/C=C(\C)CCC=C(C)C
not listed: [7] | [11] | [18] | [19] | [20]
inactive: all other assays above

CC(C)[C@H]1CC[C@H](C)C[C@@H]1O
not listed: [5] | [8] | [14] | [15] | [16] | [17]
inactive: all other assays above

O=C1CCC(=O)N1Cl
not listed: [5] | [18] | [19] | [20]
inactive: all other assays above

CC(C)(CO)C(O)C(=O)NCCCO (stereo not drawn)
not listed: [7] | [8] | [9] | [18] | [19] | [20]
inactive: all other assays above

OC[C@@H](O)C(O)[C@@H](O)CO (stereo partly drawn)
inactive: [1] | [2] | [3] | [4] | [5] | [6] | [8] | [9] | [11] | [12] | [13]
